Assay outcomes deposited in PubChem BioAssay by several laboratories.
SKKanGAS inh: SKKanGAS growth inhibition. S. pyogenes SKKanGAS, kanamycin growth, BacTiter-Glo, 6 h. inhibition, % at 7.5 µM. 1.3% of 300,000 active;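 active = mean replicate score, as percent of positive control median, at least 50; inconclusive = mean below 50 but one replicate at or above 50; inactive = mean and every replicate below 50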;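 also: strain carries kanamycin resistance gene driven by streptokinase promoter and grows in 40 µg/ml kanamycin; loss of luminescence reflects streptokinase promoter inhibition or plain growth inhibition; 0% = median of DMSO wells and 100% = positive control at its reference dose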
MPTP inh: inhibitors of mitochondrial permeability transition pore; isolated mouse mitochondria, Ca2+ swelling absorbance, 30 min; inhibition, % at 10 µM; 1.4% of 360,000 active; AID 602449;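 active = inhibition of 50% or more, scaled per plate between neutral and stimulator controls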;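 also: 0% = DMSO wells given calcium and 100% = 1 mM EGTA wells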
CSC inhib: cancer stem cell inhibition | AID 2717 | 1.1% of 300,000 active | cancer stem cell-like cells viability, luminescence | inhibition, % at 7.5 µM; in the data active = inhibition above about 75%; inconclusive = no clear call, values can overlap the other calls; tested in HMLE shEcad cells
Beta cell apopt: beta cell apoptosis inhibition. protection from apoptosis, % (concentration not given with the values). 0.8% of 300,000 active. INS-1E cytokine-induced death, ATP luminescence, 48 h; percent of positive-control rescue, neutral wells zero;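 active = Every replicate reaches about 75%, or at least half do and their mean reaches it too, limit read from the data; inconclusive = At least half of replicates reach the limit but their mean does not; inactive = Under half of replicates reach the limit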;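 also: 0% = cytokine-treated negative control wells and 100% = positive control rescue; higher means more ATP so stronger rescue from cytokine killing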
Calb FLC: affects C. albicans growth with fluconazole | C. albicans CaCi-2 (fluconazole-resistant clinical isolate) + fluconazole, Alamar Blue growth, 48 h | growth inhibition, % (no concentration beside the values) | 0.57% of 300,000 active | AID 1979;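 active = growth inhibition above about 58% in most replicates, limit read from the data, passing the limit was not always enough; inconclusive = exactly half the replicates above a set limit; inactive = most replicates below a set limit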;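 also: all wells also contain fluconazole at 8 µg/ml as a sub-toxic cotreatment; 0% = median of DMSO wells and 100% = median of geldanamycin control wells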
Mdm2 MdmX PPI: inhibitors of human Mdm2/MdmX interaction; SaOS-2 split-luciferase Mdm2/MdmX complementation, luminescence; inhibition, % at 8 µM; 3% of 330,000 active; AID 485346;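 active = inhibition of at least 50% at 8 µM in the primary screen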
Target sequence (O15151 whole entry, looked up): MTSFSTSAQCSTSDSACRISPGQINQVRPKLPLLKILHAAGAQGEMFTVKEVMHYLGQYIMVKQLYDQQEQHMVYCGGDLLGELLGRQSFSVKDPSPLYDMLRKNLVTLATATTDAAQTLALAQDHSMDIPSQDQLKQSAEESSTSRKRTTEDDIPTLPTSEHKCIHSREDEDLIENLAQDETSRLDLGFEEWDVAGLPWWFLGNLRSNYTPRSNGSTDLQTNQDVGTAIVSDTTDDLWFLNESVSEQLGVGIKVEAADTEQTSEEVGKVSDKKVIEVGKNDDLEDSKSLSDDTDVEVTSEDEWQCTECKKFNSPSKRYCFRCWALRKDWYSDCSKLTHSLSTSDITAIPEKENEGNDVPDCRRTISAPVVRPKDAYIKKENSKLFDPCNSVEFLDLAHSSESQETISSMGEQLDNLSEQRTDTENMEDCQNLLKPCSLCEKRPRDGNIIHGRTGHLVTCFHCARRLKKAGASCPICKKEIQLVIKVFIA
Target sequence (Q00987 whole entry, looked up): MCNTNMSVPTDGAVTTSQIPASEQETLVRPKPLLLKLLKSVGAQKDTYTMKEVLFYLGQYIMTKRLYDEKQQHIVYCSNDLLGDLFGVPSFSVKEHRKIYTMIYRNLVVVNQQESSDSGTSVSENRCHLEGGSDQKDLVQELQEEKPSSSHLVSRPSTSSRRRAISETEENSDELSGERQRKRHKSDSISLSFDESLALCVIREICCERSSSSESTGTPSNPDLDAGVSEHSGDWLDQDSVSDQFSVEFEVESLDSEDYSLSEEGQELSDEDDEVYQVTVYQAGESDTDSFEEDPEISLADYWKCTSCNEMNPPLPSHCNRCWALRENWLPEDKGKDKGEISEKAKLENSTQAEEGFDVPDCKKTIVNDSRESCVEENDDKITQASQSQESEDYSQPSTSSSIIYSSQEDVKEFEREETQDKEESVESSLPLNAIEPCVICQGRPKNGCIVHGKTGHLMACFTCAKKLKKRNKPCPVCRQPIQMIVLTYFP
* marks the source's active call; other numbers are inactive results; u = inconclusive; x = no result shown. Compounds with a hit are over-represented: about 5.4% of the library has one in this group of screens.

SMILES | SKKanGAS inh | MPTP inh | CSC inhib | Beta cell apopt | Calb FLC | Mdm2 MdmX PPI
Cc1ccc(CNc2cnn(C34CC5CC(CC(C5)C3)C4)c(=O)c2Cl)cc1 | 1 | 14 | 78* | 5 | 3 | 30
O=S(=O)(Nc1ccc(-c2csc(-c3ccccc3)n2)cc1)c1ccccc1 | 46 | 5 | 148* | 4 | 15 | -2
CCCS(=O)(=O)N1CCC(C(=O)NCCCOC(C)C)CC1 | -6 | -4 | -6 | -10 | 9 | 12
Cc1nnc(SCC2=C(C(=O)O)N3C(=O)C(NC(=O)COc4ccccc4)C3SC2)s1 (configuration not stated) | x | -3 | x | x | x | 18
Cc1nc2cc(NC(=O)C3(C)CCCN(C(C)C)C3)ccc2o1 (configuration not stated) | x | 0 | x | x | x | x
Cc1cccc(NC(=S)NNC(=O)c2cc3c(s2)CCC(C)C3)c1C (configuration not stated) | -6 | 16 | x | 0 | 110* | 9
CCOC(=O)C1(C)NC(c2cccs2)C2C(=O)N(c3ccccc3)C(=O)C21 (configuration not stated) | -13 | -1 | -9 | -2 | 0 | 11
COc1ccccc1Nc1nc(-c2cccc([N+](=O)[O-])c2)cs1 | -20 | 2 | 74 | 25 | 46 | -11
O=C1N/C(=N/O)S/C1=C/c1cccc([N+](=O)[O-])c1 | -5 | 1 | x | -7 | -39 | 5
CCNC(=S)NNC(=O)c1nn(C)c(C)c1Cl | 2 | -2 | 6 | -2 | 119* | 6
CCOc1ccc(S(=O)(=O)Nc2cc(SCC(=O)O)c(O)c3ccccc23)cc1 | 14 | 0 | x | x | 2 | x
Cc1c(CN(C)C(=O)CSc2nc(-c3ccco3)cc(C(F)(F)F)n2)cnn1C | -2 | 1 | -13 | -1 | 7 | 1
O=Cc1cc(N=Nc2ccccc2Cl)ccc1O | 78* | 48 | -4 | -6 | 86* | 0
O=C(NNS(=O)(=O)c1ccc2ccccc2c1)c1cc(-c2ccccn2)nc2ccccc12 | 24 | 3 | 8 | 3 | 35 | 7
O=C(CSCC(=O)NC1CC1)Nc1ccc2ccccc2c1 | -6 | -1 | x | x | 1 | x
Cc1cccc(NC(=S)N/N=C/c2c[nH]c3ccccc23)c1 | 8 | 4 | 79* | 19 | 5 | 44
CC(=O)OCCCNc1cc(Sc2ccc(Cl)cc2)c2nonc2c1[N+](=O)[O-] | -2 | 9 | 81* | -1 | -10 | x
CN(C)Cc1nc2ccccc2c(=O)n1Cc1nc(-c2cc3ccccc3o2)cs1 | 74* | 1 | 34 | 3 | -8 | -7
CC(C)(C)c1cc(C(=O)NNc2ccc(OC(F)(F)F)cc2)n(Cc2ccccc2)n1 | 11 | 13 | 78* | 6 | 81* | 15
O=C(C=Cc1ccc2c(c1)OCO2)OCC=Cc1ccc2c(c1)OCO2 | x | -1 | x | x | x | x
Cc1cc(/C=C2\SC(=O)N(C)C2=O)c(C)n1-c1ccc(O)cc1 | 88* | 20 | -5 | 6 | 13 | 15
N#CC1=C(N)Oc2c(ccc3cccnc23)C1c1cccnc1 (configuration not stated) | 0 | -2 | 68 | 99* | 104* | 29
CCn1c(NC(=O)c2cccc(Cn3cc(Cl)cn3)c2)nc2ccccc21 | 85* | 1 | 22 | x | 9 | 43
CC(=O)OCC1=C(C(=O)O)N2C(=O)C(NC(=O)CCn3nc(C)c(Cl)c3C)C2SC1 (configuration not stated) | 95* | -2 | -13 | -3 | -6 | 5
CC1=C(C(=O)OCc2ccccc2)C(c2cccc([N+](=O)[O-])c2)NC(=O)N1 (configuration not stated) | 0 | 1 | -10 | -5 | 1 | 27
SMILES | SKKanGAS inh | MPTP inh | CSC inhib | Beta cell apopt | Calb FLC | Mdm2 MdmX PPI
COc1ccc(OCCOC(=O)CNC(=O)c2ccc(C)cc2)cc1 | -16 | 0 | 25 | -5 | -3 | 2
CC(C)CNC(=S)N1CCN(C)CC1 | 1 | 1 | -13 | -10 | -12 | -18
Cc1ccccc1OCC(=O)Nc1ccccc1N1CCC(C)CC1 | 82* | 1 | -14 | x | -3 | 14
N#Cc1c(-c2c(Cl)cccc2Cl)noc1/C=C/Nc1ccc(C(=O)O)cc1 | 59* | 2 | -16 | -10 | -7 | 38
Cc1ccc(NC(=O)CC2NCCNC2=O)cc1Cl (configuration not stated) | -2 | -2 | -10 | -3 | 120* | 1
C/C(=N/NC(=O)c1cc(O)c(O)c(O)c1)c1ccc([N+](=O)[O-])cc1 | -4 | 5 | x | x | 91* | x
Cc1ccc(-c2nc(-c3ccncc3)no2)cc1C | 0 | 2 | 6 | x | 12 | -93
COc1ccc(-n2c(=S)[nH]c3cc(C(=O)Nc4ccc(C)c(F)c4)ccc3c2=O)c(OC)c1 | 76* | 3 | 16 | 24 | -8 | 15
c1ccc(Nc2ccccn2)cc1 | 1 | 1 | -5 | -5 | -1 | 13
CCNC(=S)Nc1ccc(C)c(S(=O)(=O)Nc2ccccc2OC)c1 | -13 | 3 | -6 | 2 | 4 | -6
O=C(NCc1ccccc1)C1=C[C@H](c2csc3ccccc23)C[C@H](OCCCCO)O1 | 17 | -2 | 16 | 75* | -8 | 44
CN1C(=O)/C(=C\c2ccccc2OCc2ccccc2)SC1=S | 2 | 0 | 11 | 3 | 6 | 15
COc1ccc(NS(=O)(=O)c2cccc(NC(=O)CCC(=O)c3cccs3)c2)cc1 | 2 | 1 | x | x | -7 | 0
Cc1nn2c(COc3ccc(NC(=O)c4ccccc4)cc3)nnc2c2ccccc12 | 94* | 2 | -1 | 11 | -28 | 21
COC(=O)c1sc(NC(=O)C(C)c2ccccc2)nc1C (configuration not stated) | 4 | 2 | 1 | 8 | 7 | 20
CC1CCCCN1S(=O)(=O)c1ccc(S(=O)(=O)N2CCN(c3ccc(F)cc3)CC2)cc1 (configuration not stated) | 3 | 5 | 5 | 1 | -1 | 28
O=C(Nc1nccs1)C(F)(F)C(F)(F)C(F)(F)C(=O)Nc1nccs1 | 0 | 0 | 7 | 0 | -12 | 3
Cc1ccc(NC(=O)C2CCN(c3ncnc4sc(C)c(C)c34)CC2)cc1S(=O)(=O)N(C)C | 4 | -1 | 2 | 23 | -6 | 45
O=C(Nc1nnc(C2=COCCO2)o1)c1cccc(Br)c1 | 100* | -1 | -5 | -8 | u | 17
Cc1nn(C)cc1C(C)NC(=O)c1cc(COc2cccc3cnccc23)on1 (configuration not stated) | -1 | 0 | 13 | -1 | 12 | 35
CCOC(=O)c1c(NC(=O)C(=O)N/N=C/c2ccccc2O)sc2c1CCCCC2 | 9 | -1 | 83* | 37 | -3 | 15
O=C(Nc1ccc(Cl)cc1)Nc1ccccc1C(=O)NCc1ccco1 | -1 | 2 | x | x | -1 | 5
COc1ccc2[nH]c3c(=O)n(/N=C/[C@H]4C(C)C=C(C)CC4C)c(=O)[nH]c3c2c1 (some centres not stated) | 6 | 25 | 88* | 5 | 12 | 16
Cc1c(O)cc2c(c1O)C(=O)CC(c1ccccc1)O2 (configuration not stated) | 3 | -1 | 77* | 13 | 9 | -5
Cc1ccc(NNC(=O)c2cc(C(C)(C)C)nn2Cc2ccccc2)cc1 | 60* | 13 | 93* | 7 | 1 | 17
CN1CCN(c2ccc(NC(=O)c3ccc(-c4ccccc4F)o3)cc2)CC1 | x | 1 | x | 3 | x | -71
